The record followed here is PubChem BioAssay (NCATS).

Values joined by “and” are separate entries in the source; they are usually repeats but may differ in a detail not shown here. Equal values may be shown once. Results filed as inconclusive are left out. Unmarked numbers belong to inactive results. Active and inactive are the calls of the source. The call rests on the fitted dose curve; in most records, active means well fitted inhibition curve with a large enough effect; inconclusive means small, poorly fitted or top-dose-only effect; inactive means flat fitted curve, though single readings scatter. Peptide text beside a SMILES is read from it.

One test concerns TAB165. The test is described as follows: qHTS profiling for inhibitors of Plasmodium falciparum proliferation (AID 504749). Further: potency means the concentration at half of the fitted maximal effect. The conditions noted are these: P. falciparum in erythrocytes, SYBR Green DNA, 72 h; series mostly up to 28.7 µM. The method, boiled down:
(§1)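 Parasite proliferation within erythrocytes, 72 h exposure. Endpoint: SYBR Green I fluorescence after overnight lysis at room temperature. Controls: 0.29 uM artemisinin, DMSO.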
On the technique in general: Quantitative high-throughput screening tests each substance at several concentrations.

Another test deals with W2. The test is described as above. The conditions noted are these: P. falciparum in erythrocytes, SYBR Green DNA, 72 h; series mostly up to 28.7 µM. Put shortly:
as §1

A further test concerns KB-3-1. The test is described as follows: Cytotoxic Profiling of Annotated Libraries Using Quantitative High-Throughput Screening (AID 1296008). Further: potency means the concentration at half of the fitted maximal effect. On max response: on the % scale 0 is the no-effect control and ±100 the full control effect. The note with it: Five cell lines viability, CellTiter-Glo ATP luminescence, 48-72 h; max response: stronger effect = lower value. The method, boiled down:
(§2)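 Compounds were pin-transferred onto cells and incubated 48 or 72 hr at 37 degree Celsius, 95% humidity. CellTiter-Glo was added, plates sat 10 min at room temperature, then ATP-coupled luminescence was imaged as the viability read-out.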
For orientation: Cellular ATP, detected with luciferase, serves as a proxy for viable cell number.

The subject of a further test is CRL-7250. The test is described as follows: qHTS assay to identify novel small-molecules to repurpose for Merkel cell carcinoma treatment (AID 1296009). The note with it: MCC and control cell lines, CellTiter-Glo viability, 72 h; at 44.8 µM (top of the series) unless noted. The method, boiled down: (§3)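 qHTS format: cells treated with library compounds in DMSO across 8 (NPC) or 11 (MIPE) concentrations. Readout after 72 hr at 37 degree celsius was CellTiter-Glo luminescence.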

The subject of the next test is HEK293. The test is described as follows: Cytotoxic Profiling of Annotated Libraries Using Quantitative High-Throughput Screening (AID 1296008). Further: potency means the concentration at half of the fitted maximal effect. On max response: on the % scale 0 is the no-effect control and ±100 the full control effect. The note with it: Five cell lines viability, CellTiter-Glo ATP luminescence, 48-72 h; max response: stronger effect = lower value. Put shortly:
as §2

In test [1] the test system is HaCat. Described as above. The note with it: Five cell lines viability, CellTiter-Glo ATP luminescence, 48-72 h; max response: stronger effect = lower value. Put shortly:
as §2

For the next test, the system named is NIH3T3. Described as above. The conditions noted are these: Five cell lines viability, CellTiter-Glo ATP luminescence, 48-72 h; max response: stronger effect = lower value. Put shortly: as §2
For test [2], the system named is HACAT. The test is described as follows: qHTS assay to identify novel small-molecules to repurpose for Merkel cell carcinoma treatment (AID 1296009). The note with it: MCC and control cell lines, CellTiter-Glo viability, 72 h; at 44.8 µM (top of the series) unless noted. The method, boiled down: as §3
The subject of the next test is HEK293T. The description is as above. The note with it: MCC and control cell lines, CellTiter-Glo viability, 72 h; at 44.8 µM (top of the series) unless noted. Put shortly:
as §3
Further: nearly all actives have a fitted effect of over 60% in size.

Take `O=C1Nc2ccc(Cl)cc2C(c2ccccc2Cl)=NC1O` (stereo unspecified): the Potency result in the test with TAB165 and in the test with W2 was “inactive” throughout. Also, the max response in the test with KB-3-1 is 3.46%.
For the compound `CN=C1CN(O)C(c2ccccc2)=c2cc(Cl)ccc2=N1`, the max response in the test on KB-3-1 is -12.7% and 2.13%.
As for `Nc1ccn(C[C@@H](CO)OCP(=O)(O)O)c(=O)n1`, in the test on KB-3-1, the max response was -9.56%.
On to `CC(=O)N(CC(O)CO)c1c(I)c(C(=O)NCC(O)CO)c(I)c(C(=O)NCC(O)CO)c1I` (stereo unspecified), for which the compound was called inactive with CRL-7250.
With `CN1C[C@H](C(=O)N[C@]2(C)O[C@@]3(O)[C@@H]4CCCN4C(=O)[C@H](Cc4ccccc4)N3C2=O)C=C2c3cccc4[nH]cc(c34)C[C@H]21`, the figures for the Potency in the test on TAB165 and in the test on W2 were 0.447 µM (active) and 0.0536 µM (active), respectively. The max response with KB-3-1 was -3.72%.
`C[C@]12CC[C@@H]3c4ccc(OC(=O)N(CCCl)CCCl)cc4CC[C@H]3[C@@H]1CC[C@@H]2O`: the Potency result with TAB165 and in the test on W2 was “inactive” in each case. Further, in the test on HEK293, the Potency was 29.9 µM (active). Moreover, the max response in the test on KB-3-1 was -1.74%.
Turning to `Nc1cc(=O)[nH]c(N)n1`, the call with CRL-7250 was inactive.
On to `CC(C)(Oc1ccc(Cl)cc1)C(=O)O`, for which, in the test with CRL-7250, the result was inactive.
On the same count and under the same terms, then `Cc1nc(-c2ccc(Cl)cc2)oc1COC(C)(C)C(=O)O`, with “inactive”.
With `COC(=O)C(c1ccccc1)C1CCCCN1` (stereo unspecified), in the test with TAB165, the Potency entry is “inactive”. Also, the Potency in the test on W2 was 4.26 µM (active). Further, the max response in the test on KB-3-1 was 5.58%.
Turning to `O=C(C1CCCCC1)N1CC(=O)N2CCCc3ccccc3C2C1` (stereo unspecified), the compound was called inactive in the test with CRL-7250.
Take `Clc1ccc2c(c1)C(c1ccccc1)=NCc1nncn1-2`: the Potency entry in the test with TAB165 and in the test with W2 was “inactive” each time. Besides, the max response with KB-3-1 was 2.88%.
`O=c1oc2ccccc2c(O)c1Cc1c(O)c2ccccc2oc1=O`: the Potency entry in the test on TAB165 and in the test with W2 was “inactive” throughout. Besides, the result in the test on HaCat [1], in the test on NIH3T3 and in the test on HACAT [2] was inactive.
Regarding `Cc1ccc(S(=O)(=O)NC(=O)NC2CCCCC2)cc1`, in the test with CRL-7250, the compound was called inactive.
In the case of `Cc1nnc2n1-c1ccc(Cl)cc1C(c1ccccc1)=NC2`, in the test with TAB165, the Potency entry was “inactive”. Moreover, in the test with W2, the Potency was 4.78 µM (active). In the test on KB-3-1, the max response is -2.21%.
In the same order, the values of `CN1C(=O)CC(=O)N(c2ccccc2)c2cc(Cl)ccc21` are “inactive”, “inactive” and 9.14%.
On to `CC[C@]12CCCN3CCc4c(n(c5ccccc45)[C@@](O)(C(=O)OC)C1)[C@@H]32`, for which, in the test on CRL-7250, the compound was called inactive.
Still for that read-out and setting: then `C/C(=N\O)[C@@H](C)NCC(C)(C)CN[C@H](C)/C(C)=N/O`, with “inactive”.
On to `CC(C)c1c(CN(C)C(C)Cc2ccccc2)n(C)n(-c2ccccc2)c1=O` (stereo unspecified), for which the max response is 1.6% in the test with KB-3-1 and 4.46% with NIH3T3.
Regarding `CCOC(=O)C(O)c1ccccc1` (stereo unspecified), the outcome in the test on CRL-7250 was inactive.
On the same count and under the same terms, then `CCO/C([O-])=N/c1c[n+](N2CCOCC2)no1`, with “inactive”.
The same measure, in the same setting: the result for `CCS(=O)(=O)CCn1c([N+](=O)[O-])cnc1C` reads “inactive”.
With `C[C@@H]1CC2=CC(=O)CC[C@@H]2[C@H]2CC[C@@]3(C)[C@@H](CC[C@]3(C)O)[C@@H]21`, the figures for the max response in the test on HaCat [1] and in the test with NIH3T3 were -11% and -27.8%, respectively.
Consider `CN[C@@H](C)Cc1ccccc1`, for which the max response with KB-3-1 is -3.3%.
Consider `CCC(C)(C)c1ccc(O)cc1`, for which the Potency result with TAB165 and in the test with W2 was “inactive” throughout. In addition, the compound was called inactive in the test on HEK293 and in the test on HEK293T. Besides, the max response is 2.15% in the test with HaCat [1], 14.4% with KB-3-1 and 3.56% in the test with NIH3T3.
Consider `COc1cccc(C(=O)CCN[C@@H](C)[C@H](O)c2ccccc2)c1`, for which the outcome with HaCat [1] and in the test on HACAT [2] was inactive. Moreover, the max response was 25.7% in the test on KB-3-1 and -18.8% in the test on NIH3T3.
Turning to `NC(N)=NS(=O)(=O)c1ccc(N)cc1`, the result in the test with CRL-7250 was inactive.
On the same count and under the same terms, then `CCOc1nc2cccc(C(=O)O)c2n1Cc1ccc(-c2ccccc2-c2nn[nH]n2)cc1`, with “inactive”.
On the same count and under the same terms, the result for `CC(C)(C)C(=O)Oc1ccc(S(=O)(=O)Nc2ccccc2C(=O)NCC(=O)O)cc1` reads “inactive”; that for `Cc1cnc(NS(=O)(=O)c2ccc(N)cc2)nc1`, “inactive”.
On the same count and under the same terms, then `OC[C@H]1O[C@H](O[C@]2(CCl)O[C@H](CCl)[C@@H](O)[C@@H]2O)[C@H](O)[C@@H](O)[C@H]1Cl`, with “inactive”; and `CO/N=C(/C(=O)N[C@@H]1C(=O)N2C(C(=O)OCOC(=O)C(C)(C)C)=C(C)CS[C@H]12)c1csc(N)n1`, with “inactive”; and `CCCCOC(=O)c1ccc(N)cc1`, with “inactive”.
Turning to `CCNC(=O)[C@@H]1CCCN1C(=O)[C@H](CCCN=C(N)N)NC(=O)[C@H](CC(C)C)NC(=O)CNC(=O)[C@H](Cc1ccc(O)cc1)NC(=O)[C@H](CO)NC(=O)[C@H](Cc1c[nH]c2ccccc12)NC(=O)[C@H](Cc1cnc[nH]1)NC(=O)[C@@H]1CCC(=O)N1` (HELM PEPTIDE1{[Glp].H.W.S.Y.G.L.R.P.[CCN[*:1]]}$$$$V2.0), the call in the test with CRL-7250 was inactive.
Take `CN(c1nccc(=O)[nH]1)C1CCN(c2nc3ccccc3n2Cc2ccc(F)cc2)CC1`: in the test with CRL-7250, the call was inactive.
`C[C@]12C=CC(=O)C=C1CC[C@@H]1[C@@H]2C(=O)C[C@@]2(C)[C@H]1CC[C@]2(O)C(=O)CO`: in the test on CRL-7250, the outcome is “inactive [at 17.4 µM]”.
